Paper PMC11006913
Changes are numbered by the printed parent chain.

Key:
Test in all cases: PBM; 200 nM protein, PBS
Conditions in all cases: dsDNA, one strand shown
HOXB4 [1] = molecular target: HOXB4 (Homo sapiens, UniProt P17483 148-234)
HOXB6 [2] = molecular target: HOXB6 (Homo sapiens, UniProt P17509 132-218, K202E)
HOXB4 [3] = molecular target: HOXB4 (Homo sapiens, UniProt P17483 148-234, V174I)
ALX1 [4] = molecular target: ALX1 (Homo sapiens, UniProt Q15699 118-204, L144V)
ALX3 [5] = molecular target: ALX3 (Homo sapiens, UniProt O95076 139-225, N203Q)
Chain of ALX3 (Homo sapiens, UniProt O95076 139-225, N203Q) (O95076 139-225 N203Q): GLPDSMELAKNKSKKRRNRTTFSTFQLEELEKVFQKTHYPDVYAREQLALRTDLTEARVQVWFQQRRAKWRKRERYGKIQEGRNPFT

ALX1 [6] = molecular target: ALX1 (Homo sapiens, UniProt Q15699 118-204, L144R)
Chain of ALX1 (Homo sapiens, UniProt Q15699 118-204, L144R) (Q15699 118-204 L144R): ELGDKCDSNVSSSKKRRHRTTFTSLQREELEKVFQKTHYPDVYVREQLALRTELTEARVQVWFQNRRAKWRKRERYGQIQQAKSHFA

ALX3 [7] = molecular target: ALX3 (Homo sapiens, UniProt O95076 139-225)
Chain of ALX3 (Homo sapiens, UniProt O95076 139-225) (O95076 139-225): as the sequence (O95076 139-225 N203Q) above, with Q65N counted along it

ALX3 [8] = molecular target: ALX3 (Homo sapiens, UniProt O95076 139-225, L168Q)
Chain of ALX3 (Homo sapiens, UniProt O95076 139-225, L168Q) (O95076 139-225 L168Q): as the sequence (O95076 139-225 N203Q) above, with L30Q, Q65N counted along it

ALX3 [9] = molecular target: ALX3 (Homo sapiens, UniProt O95076 139-225, L168V)
Chain of ALX3 (Homo sapiens, UniProt O95076 139-225, L168V) (O95076 139-225 L168V): as the sequence (O95076 139-225 N203Q) above, with L30V, Q65N counted along it

ALX1 [10] = molecular target: ALX1 (Homo sapiens, UniProt Q15699 118-204)
Chain of ALX1 (Homo sapiens, UniProt Q15699 118-204) (Q15699 118-204): as the sequence (Q15699 118-204 L144R) above, with R27L counted along it

ALX3 [11] = molecular target: ALX3 (Homo sapiens, UniProt O95076 139-225, N203S)
Chain of ALX3 (Homo sapiens, UniProt O95076 139-225, N203S) (O95076 139-225 N203S): as the sequence (O95076 139-225 N203Q) above, with Q65S counted along it

HOXB6 [12] = molecular target: HOXB6 (Homo sapiens, UniProt P17509 132-218)
Chain of HOXB6 (Homo sapiens, UniProt P17509 132-218) (P17509 132-218): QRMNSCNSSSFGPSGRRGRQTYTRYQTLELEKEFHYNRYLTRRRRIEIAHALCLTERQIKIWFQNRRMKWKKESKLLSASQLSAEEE

HOXA4 = HOXA4 (Homo sapiens, UniProt Q00056 201-287, R217L)
Chain of HOXA4 (Q00056 201-287 R217L): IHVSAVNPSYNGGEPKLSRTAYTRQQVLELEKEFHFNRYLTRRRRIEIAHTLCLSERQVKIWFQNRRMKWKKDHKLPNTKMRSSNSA

PAX4 [13] = molecular target: T1, PAX4 (Homo sapiens, UniProt O43316 9-242, R200K)
T1 sequence: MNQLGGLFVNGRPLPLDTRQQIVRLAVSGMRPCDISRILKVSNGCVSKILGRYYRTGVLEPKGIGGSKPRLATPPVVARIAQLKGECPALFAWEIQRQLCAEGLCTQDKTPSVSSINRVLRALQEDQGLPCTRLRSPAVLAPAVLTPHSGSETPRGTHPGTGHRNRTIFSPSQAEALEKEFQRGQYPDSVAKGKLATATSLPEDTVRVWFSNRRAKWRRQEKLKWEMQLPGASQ

PAX4 [14] = molecular target: T2, PAX4 (Homo sapiens, UniProt O43316 9-242)
T2 sequence: T1 sequence with K192R

PAX4 [15] = molecular target: T3, PAX4 (Homo sapiens, UniProt O43316 9-242, R200Q)
T3 sequence: T1 sequence with K192Q

PAX4 [16] = molecular target: T4, PAX4 (Homo sapiens, UniProt O43316 9-242, F177V)
T4 sequence: T1 sequence with F169V, K192R

PAX4 [17] = molecular target: T5, PAX4 (Homo sapiens, UniProt O43316 9-242, F177Y)
T5 sequence: T1 sequence with F169Y, K192R

PAX4 [18] = molecular target: T6, PAX4 (Homo sapiens, UniProt O43316 9-242, R227W)
T6 sequence: T1 sequence with K192R, R219W

PRRX1 [19] = molecular target: PRRX1 (Homo sapiens, UniProt P54821 80-166, F113S)
Chain of PRRX1 (Homo sapiens, UniProt P54821 80-166, F113S) (P54821 80-166 F113S): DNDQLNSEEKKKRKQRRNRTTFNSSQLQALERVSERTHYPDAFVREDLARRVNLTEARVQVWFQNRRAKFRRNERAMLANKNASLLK

HOXA2 [20] = molecular target: HOXA2 (Homo sapiens, UniProt O43364 129-215, R185T)
Chain of HOXA2 (Homo sapiens, UniProt O43364 129-215, R185T) (O43364 129-215 R185T): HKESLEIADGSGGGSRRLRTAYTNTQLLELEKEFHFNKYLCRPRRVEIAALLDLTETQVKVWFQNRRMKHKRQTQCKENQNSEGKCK

HOXA2 [21] = molecular target: HOXA2 (Homo sapiens, UniProt O43364 129-215, R185K)
Chain of HOXA2 (Homo sapiens, UniProt O43364 129-215, R185K) (O43364 129-215 R185K): as the sequence (O43364 129-215 R185T) above, with T57K counted along it

HOXA2 [22] = molecular target: HOXA2 (Homo sapiens, UniProt O43364 129-215, Y150S)
Chain of HOXA2 (Homo sapiens, UniProt O43364 129-215, Y150S) (O43364 129-215 Y150S): as the sequence (O43364 129-215 R185T) above, with Y22S, T57R counted along it

PRRX1 [23] = molecular target: PRRX1 (Homo sapiens, UniProt P54821 80-166)
Chain of PRRX1 (Homo sapiens, UniProt P54821 80-166) (P54821 80-166): as the sequence (P54821 80-166 F113S) above, with S34F counted along it

HOXA2 [24] = molecular target: HOXA2 (Homo sapiens, UniProt O43364 129-215)
Chain of HOXA2 (Homo sapiens, UniProt O43364 129-215) (O43364 129-215): as the sequence (O43364 129-215 R185T) above, with T57R counted along it

ALX4 [25] = molecular target: ALX4 (Homo sapiens, UniProt Q9H161 200-286)
Chain of ALX4 (Homo sapiens, UniProt Q9H161 200-286) (Q9H161 200-286): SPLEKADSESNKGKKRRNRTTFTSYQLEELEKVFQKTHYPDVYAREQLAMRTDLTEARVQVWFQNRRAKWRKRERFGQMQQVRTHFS

ALX4 [26] = molecular target: ALX4 (Homo sapiens, UniProt Q9H161 200-286, Q225E)
Chain of ALX4 (Homo sapiens, UniProt Q9H161 200-286, Q225E) (Q9H161 200-286 Q225E): as the sequence (Q9H161 200-286) above, with Q26E counted along it

Chain of HOXB4 (Homo sapiens, UniProt P17483 148-234, V174I) (P17483 148-234 V174I): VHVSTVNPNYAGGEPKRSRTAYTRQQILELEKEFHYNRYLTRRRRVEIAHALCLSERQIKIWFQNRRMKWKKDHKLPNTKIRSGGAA
Chain of HOXB4 (Homo sapiens, UniProt P17483 148-234) (P17483 148-234): as the sequence (P17483 148-234 V174I) above, with I27V counted along it
Chain of HOXB6 (Homo sapiens, UniProt P17509 132-218, K202E) (P17509 132-218 K202E): as the sequence (P17509 132-218) above, with K71E counted along it
Chain of ALX1 (Homo sapiens, UniProt Q15699 118-204, L144V) (Q15699 118-204 L144V): as the sequence (Q15699 118-204 L144R) above, with R27V counted along it

**Q.** For ACCCCCGT, which binding signal (HOXB4 [1]) is on record?
**A.** 7.65 upbm affinity estimate (log intensity, higher = more binding, comparable within an allelic series)

**Q.** What about the binding signal (HOXB6 [2]) of the same sequence?
**A.** 8.84 upbm affinity estimate (log intensity, higher = more binding, comparable within an allelic series)

**Q.** And the binding signal (HOXB4 [3])?
**A.** 7.64 upbm affinity estimate (log intensity, higher = more binding, comparable within an allelic series)

**Q.** What about the binding signal (ALX1 [4]) of the same sequence?
**A.** 6.28 upbm affinity estimate (log intensity, higher = more binding, comparable within an allelic series)

**Q.** What about the binding signal (ALX3 [5]) of the same sequence?
**A.** 7.64 upbm affinity estimate (log intensity, higher = more binding, comparable within an allelic series)

**Q.** What about the binding signal (ALX1 [6]) of the same sequence?
**A.** 6.2 upbm affinity estimate (log intensity, higher = more binding, comparable within an allelic series)

**Q.** What about the binding signal (ALX3 [7]) of the same sequence?
**A.** 7.58 upbm affinity estimate (log intensity, higher = more binding, comparable within an allelic series)

**Q.** What about the binding signal (ALX3 [8]) of the same sequence?
**A.** 7.58 upbm affinity estimate (log intensity, higher = more binding, comparable within an allelic series)

**Q.** And the binding signal (ALX3 [9])?
**A.** 7.57 upbm affinity estimate (log intensity, higher = more binding, comparable within an allelic series)

**Q.** And the binding signal (ALX1 [10])?
**A.** 6.29 upbm affinity estimate (log intensity, higher = more binding, comparable within an allelic series)

**Q.** And the binding signal (ALX3 [11])?
**A.** 7.61 upbm affinity estimate (log intensity, higher = more binding, comparable within an allelic series)

**Q.** And the binding signal (HOXB6 [12])?
**A.** 8.76 upbm affinity estimate (log intensity, higher = more binding, comparable within an allelic series)

**Q.** Which binding signal (HOXB4 [1]) does the source give for CAGGCGCG here?
**A.** 7.35 upbm affinity estimate (log intensity, higher = more binding, comparable within an allelic series)

**Q.** What about the binding signal (HOXB6 [2]) of the same sequence?
**A.** 9.01 upbm affinity estimate (log intensity, higher = more binding, comparable within an allelic series)

**Q.** And the binding signal (HOXB4 [3])?
**A.** 7.45 upbm affinity estimate (log intensity, higher = more binding, comparable within an allelic series)

**Q.** And the binding signal (HOXB6 [12])?
**A.** 8.9 upbm affinity estimate (log intensity, higher = more binding, comparable within an allelic series)

**Q.** Which results are given for AATGATTA?
**A.** binding signal (HOXB4 [1]): 13.1 upbm affinity estimate (log intensity, higher = more binding, comparable within an allelic series); binding signal (HOXA4): 12 upbm affinity estimate (log intensity, higher = more binding, comparable within an allelic series); binding signal (HOXB4 [3]): 13.8 upbm affinity estimate (log intensity, higher = more binding, comparable within an allelic series)

**Q.** For CCTGCCCC, which binding signal (HOXB4 [1]) is on record?
**A.** 7.51 upbm affinity estimate (log intensity, higher = more binding, comparable within an allelic series)

**Q.** What about the binding signal (PAX4 [13]) of the same sequence?
**A.** 9.03 upbm affinity estimate (log intensity, higher = more binding, comparable within an allelic series)

**Q.** And the binding signal (PAX4 [14])?
**A.** 9.15 upbm affinity estimate (log intensity, higher = more binding, comparable within an allelic series)

**Q.** What about the binding signal (HOXB4 [3]) of the same sequence?
**A.** 7.65 upbm affinity estimate (log intensity, higher = more binding, comparable within an allelic series)

**Q.** What about the binding signal (PAX4 [15]) of the same sequence?
**A.** 9.01 upbm affinity estimate (log intensity, higher = more binding, comparable within an allelic series)

**Q.** And the binding signal (PAX4 [16])?
**A.** 9.07 upbm affinity estimate (log intensity, higher = more binding, comparable within an allelic series)

**Q.** What about the binding signal (PAX4 [17]) of the same sequence?
**A.** 9 upbm affinity estimate (log intensity, higher = more binding, comparable within an allelic series)

**Q.** What about the binding signal (PAX4 [18]) of the same sequence?
**A.** 9.13 upbm affinity estimate (log intensity, higher = more binding, comparable within an allelic series)

**Q.** For CTATTTGA, which binding signal (HOXB4 [1]) is on record?
**A.** 9.99 upbm affinity estimate (log intensity, higher = more binding, comparable within an allelic series)

**Q.** What about the binding signal (HOXB4 [3]) of the same sequence?
**A.** 9.85 upbm affinity estimate (log intensity, higher = more binding, comparable within an allelic series)

**Q.** With AATTTCTG as the sequence, how does the binding signal (HOXB4 [1]) read?
**A.** 9.75 upbm affinity estimate (log intensity, higher = more binding, comparable within an allelic series)

**Q.** And the binding signal (HOXB4 [3])?
**A.** 9.62 upbm affinity estimate (log intensity, higher = more binding, comparable within an allelic series)

**Q.** Which results are given for AGGCGCGC?
**A.** binding signal (HOXB4 [1]): 7.53 upbm affinity estimate (log intensity, higher = more binding, comparable within an allelic series); binding signal (HOXB6 [2]): 9.19 upbm affinity estimate (log intensity, higher = more binding, comparable within an allelic series); binding signal (HOXB4 [3]): 7.6 upbm affinity estimate (log intensity, higher = more binding, comparable within an allelic series); binding signal (ALX1 [4]): 6.59 upbm affinity estimate (log intensity, higher = more binding, comparable within an allelic series); binding signal (ALX1 [6]): 6.72 upbm affinity estimate (log intensity, higher = more binding, comparable within an allelic series); binding signal (ALX1 [10]): 6.44 upbm affinity estimate (log intensity, higher = more binding, comparable within an allelic series); binding signal (HOXB6 [12]): 8.96 upbm affinity estimate (log intensity, higher = more binding, comparable within an allelic series)

**Q.** TAGATTGA was tested. Which binding signal (HOXB4 [1]) did it give?
**A.** 10.2 upbm affinity estimate (log intensity, higher = more binding, comparable within an allelic series)

**Q.** What about the binding signal (HOXB4 [3]) of the same sequence?
**A.** 10.3 upbm affinity estimate (log intensity, higher = more binding, comparable within an allelic series)

**Q.** What does the source list for CCCGCGGG?
**A.** binding signal (HOXB4 [1]): 8.38 upbm affinity estimate (log intensity, higher = more binding, comparable within an allelic series); binding signal (PRRX1 [19]): 9.46 upbm affinity estimate (log intensity, higher = more binding, comparable within an allelic series); binding signal (HOXA2 [20]): 7.19 upbm affinity estimate (log intensity, higher = more binding, comparable within an allelic series); binding signal (HOXB4 [3]): 7.82 upbm affinity estimate (log intensity, higher = more binding, comparable within an allelic series); binding signal (HOXA2 [21]): 10.4 upbm affinity estimate (log intensity, higher = more binding, comparable within an allelic series); binding signal (HOXA2 [22]): 10.4 upbm affinity estimate (log intensity, higher = more binding, comparable within an allelic series); binding signal (PRRX1 [23]): 9.2 upbm affinity estimate (log intensity, higher = more binding, comparable within an allelic series); binding signal (HOXA2 [24]): 7.26 upbm affinity estimate (log intensity, higher = more binding, comparable within an allelic series)

**Q.** With AAGCCAAT as the sequence, how does the binding signal (HOXB4 [1]) read?
**A.** 10.3 upbm affinity estimate (log intensity, higher = more binding, comparable within an allelic series)

**Q.** And the binding signal (HOXB4 [3])?
**A.** 10.6 upbm affinity estimate (log intensity, higher = more binding, comparable within an allelic series)

**Q.** How did the binding signal (HOXB4 [1]) turn out when CCTGTGGA was run?
**A.** 7.33 upbm affinity estimate (log intensity, higher = more binding, comparable within an allelic series)

**Q.** What about the binding signal (ALX4 [25]) of the same sequence?
**A.** 8.17 upbm affinity estimate (log intensity, higher = more binding, comparable within an allelic series)

**Q.** And the binding signal (ALX4 [26])?
**A.** 8.04 upbm affinity estimate (log intensity, higher = more binding, comparable within an allelic series)

**Q.** And the binding signal (HOXB4 [3])?
**A.** 7.56 upbm affinity estimate (log intensity, higher = more binding, comparable within an allelic series)

**Q.** AGGTCCAC was tested. Which binding signal (HOXB4 [1]) did it give?
**A.** 7.8 upbm affinity estimate (log intensity, higher = more binding, comparable within an allelic series)

**Q.** What about the binding signal (HOXB4 [3]) of the same sequence?
**A.** 7.65 upbm affinity estimate (log intensity, higher = more binding, comparable within an allelic series)
